The target in experiment [1] is Tyrosine-protein kinase SYK (Homo sapiens) (UniProt P43405). The settings on record: at 10 µM.
Experiment [2] addresses T1, Mitogen-activated protein kinase kinase kinase 7 (Homo sapiens) (UniProt O43318).
T1 sequence (whole entry): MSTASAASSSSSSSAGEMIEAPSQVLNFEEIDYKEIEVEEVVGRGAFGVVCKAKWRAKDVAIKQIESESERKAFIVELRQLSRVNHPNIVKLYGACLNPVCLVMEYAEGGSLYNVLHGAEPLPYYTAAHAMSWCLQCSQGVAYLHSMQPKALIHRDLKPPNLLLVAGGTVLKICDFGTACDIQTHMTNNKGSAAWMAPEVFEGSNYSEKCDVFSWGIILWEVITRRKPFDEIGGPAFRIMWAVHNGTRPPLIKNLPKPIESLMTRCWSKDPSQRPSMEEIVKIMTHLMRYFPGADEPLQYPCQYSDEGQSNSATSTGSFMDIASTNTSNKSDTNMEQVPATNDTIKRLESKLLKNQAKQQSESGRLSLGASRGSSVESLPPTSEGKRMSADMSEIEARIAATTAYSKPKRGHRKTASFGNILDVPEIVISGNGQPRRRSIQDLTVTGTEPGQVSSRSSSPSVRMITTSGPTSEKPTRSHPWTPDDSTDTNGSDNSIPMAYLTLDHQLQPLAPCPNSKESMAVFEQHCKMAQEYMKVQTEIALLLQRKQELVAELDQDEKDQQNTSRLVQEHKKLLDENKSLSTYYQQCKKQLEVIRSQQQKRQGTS
The settings on record: at 1 µM.

For experiment [3], the target named is T1, Mitogen-activated protein kinase kinase kinase 7 (Homo sapiens). The settings on record: at 10 µM.
Experiment [4] deals with T2, Serine/threonine-protein kinase TAO1 (Homo sapiens) (UniProt Q7L7X3).
T2 sequence (whole entry): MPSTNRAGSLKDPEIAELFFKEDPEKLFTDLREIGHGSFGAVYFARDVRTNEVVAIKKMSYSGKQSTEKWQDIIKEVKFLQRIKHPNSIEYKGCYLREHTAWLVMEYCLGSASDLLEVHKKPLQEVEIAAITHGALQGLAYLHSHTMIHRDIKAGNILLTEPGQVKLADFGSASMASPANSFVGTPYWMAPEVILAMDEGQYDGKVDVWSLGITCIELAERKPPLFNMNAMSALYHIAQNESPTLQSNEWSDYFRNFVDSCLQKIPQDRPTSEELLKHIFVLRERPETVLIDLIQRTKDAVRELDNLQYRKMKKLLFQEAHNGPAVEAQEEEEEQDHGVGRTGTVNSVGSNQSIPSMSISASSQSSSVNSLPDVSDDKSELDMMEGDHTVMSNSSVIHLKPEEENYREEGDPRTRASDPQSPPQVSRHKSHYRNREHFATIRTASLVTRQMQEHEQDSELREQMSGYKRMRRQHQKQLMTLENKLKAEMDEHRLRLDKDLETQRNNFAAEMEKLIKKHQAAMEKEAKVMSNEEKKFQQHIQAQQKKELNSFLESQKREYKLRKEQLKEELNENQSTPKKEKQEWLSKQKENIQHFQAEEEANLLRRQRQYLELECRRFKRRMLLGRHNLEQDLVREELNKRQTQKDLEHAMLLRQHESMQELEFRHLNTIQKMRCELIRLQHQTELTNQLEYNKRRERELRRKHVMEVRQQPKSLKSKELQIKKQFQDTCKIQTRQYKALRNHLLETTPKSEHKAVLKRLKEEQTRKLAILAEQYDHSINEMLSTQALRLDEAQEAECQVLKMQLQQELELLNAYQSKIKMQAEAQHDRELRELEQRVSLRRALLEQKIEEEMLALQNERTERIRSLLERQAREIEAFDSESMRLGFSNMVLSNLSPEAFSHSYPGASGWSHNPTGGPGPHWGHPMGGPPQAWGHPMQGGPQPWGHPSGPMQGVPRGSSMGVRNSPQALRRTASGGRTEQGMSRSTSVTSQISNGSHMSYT
The settings on record: at 1 µM.

The target of experiment [5] is T2, Serine/threonine-protein kinase TAO1 (Homo sapiens). As to conditions: at 10 µM.
Experiment [6] addresses T3, Serine/threonine-protein kinase TAO2 (Homo sapiens) (UniProt Q9UL54).
T3 sequence (whole entry): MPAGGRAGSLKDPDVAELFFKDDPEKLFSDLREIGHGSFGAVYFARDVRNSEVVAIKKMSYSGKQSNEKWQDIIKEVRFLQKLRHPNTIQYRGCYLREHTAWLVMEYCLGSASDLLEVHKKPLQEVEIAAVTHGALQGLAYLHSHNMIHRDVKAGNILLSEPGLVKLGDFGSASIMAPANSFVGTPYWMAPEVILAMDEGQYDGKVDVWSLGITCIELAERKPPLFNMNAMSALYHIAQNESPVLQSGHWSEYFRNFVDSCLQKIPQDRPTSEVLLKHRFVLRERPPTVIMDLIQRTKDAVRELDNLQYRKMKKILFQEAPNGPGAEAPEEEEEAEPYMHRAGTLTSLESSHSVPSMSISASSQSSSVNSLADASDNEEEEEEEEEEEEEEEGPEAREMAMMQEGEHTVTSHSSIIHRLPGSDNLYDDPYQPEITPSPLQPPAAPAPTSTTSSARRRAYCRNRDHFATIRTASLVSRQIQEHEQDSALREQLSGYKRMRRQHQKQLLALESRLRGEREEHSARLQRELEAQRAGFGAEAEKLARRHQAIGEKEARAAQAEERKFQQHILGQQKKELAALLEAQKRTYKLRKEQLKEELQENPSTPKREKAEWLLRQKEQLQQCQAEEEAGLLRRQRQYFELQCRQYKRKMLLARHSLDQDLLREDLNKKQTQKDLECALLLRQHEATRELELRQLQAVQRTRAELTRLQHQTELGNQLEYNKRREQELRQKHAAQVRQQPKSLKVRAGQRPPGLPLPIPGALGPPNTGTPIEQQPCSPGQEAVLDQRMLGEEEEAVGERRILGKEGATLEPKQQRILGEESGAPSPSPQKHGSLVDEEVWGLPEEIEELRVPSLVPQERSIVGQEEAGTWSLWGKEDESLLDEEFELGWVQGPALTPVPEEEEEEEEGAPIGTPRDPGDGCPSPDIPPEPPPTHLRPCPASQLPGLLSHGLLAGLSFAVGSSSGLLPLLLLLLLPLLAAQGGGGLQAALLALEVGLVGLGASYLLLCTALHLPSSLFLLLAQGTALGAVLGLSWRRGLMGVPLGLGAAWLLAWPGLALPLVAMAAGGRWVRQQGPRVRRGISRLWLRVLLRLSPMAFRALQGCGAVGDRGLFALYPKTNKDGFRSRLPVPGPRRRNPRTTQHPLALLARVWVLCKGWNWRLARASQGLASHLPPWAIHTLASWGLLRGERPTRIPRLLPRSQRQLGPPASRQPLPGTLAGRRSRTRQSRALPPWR
The settings on record: at 1 µM.

Experiment [7] concerns the target T3, Serine/threonine-protein kinase TAO2 (Homo sapiens). The settings on record: at 10 µM.
The target in experiment [8] is T4, Serine/threonine-protein kinase TAO3 (Homo sapiens) (UniProt Q9H2K8).
T4 sequence (whole entry): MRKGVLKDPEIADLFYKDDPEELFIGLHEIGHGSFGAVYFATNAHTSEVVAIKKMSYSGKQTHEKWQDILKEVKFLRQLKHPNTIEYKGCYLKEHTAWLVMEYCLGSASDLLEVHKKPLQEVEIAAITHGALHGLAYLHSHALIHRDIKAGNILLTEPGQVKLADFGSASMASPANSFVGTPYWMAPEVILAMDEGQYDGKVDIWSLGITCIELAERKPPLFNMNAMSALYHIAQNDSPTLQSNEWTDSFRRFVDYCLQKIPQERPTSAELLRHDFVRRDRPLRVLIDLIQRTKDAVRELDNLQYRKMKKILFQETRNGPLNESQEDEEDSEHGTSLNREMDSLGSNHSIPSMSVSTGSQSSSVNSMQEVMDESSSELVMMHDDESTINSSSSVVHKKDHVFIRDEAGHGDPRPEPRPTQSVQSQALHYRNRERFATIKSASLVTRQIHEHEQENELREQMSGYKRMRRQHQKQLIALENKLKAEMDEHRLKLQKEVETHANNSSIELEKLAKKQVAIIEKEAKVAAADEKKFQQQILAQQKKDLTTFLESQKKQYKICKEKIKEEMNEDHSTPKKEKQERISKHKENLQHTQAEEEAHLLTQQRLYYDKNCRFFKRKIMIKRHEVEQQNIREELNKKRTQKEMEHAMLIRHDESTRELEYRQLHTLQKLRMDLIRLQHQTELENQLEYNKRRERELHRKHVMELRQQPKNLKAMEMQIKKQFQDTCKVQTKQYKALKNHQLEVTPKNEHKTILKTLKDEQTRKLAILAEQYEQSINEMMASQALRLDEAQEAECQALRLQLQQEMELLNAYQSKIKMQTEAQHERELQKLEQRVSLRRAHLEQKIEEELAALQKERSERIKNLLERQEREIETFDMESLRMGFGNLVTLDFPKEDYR
As to conditions: at 1 µM.

The target in experiment [9] is T4, Serine/threonine-protein kinase TAO3 (Homo sapiens). The settings on record: at 10 µM.

For one compound, residual activity results are on record in ChEMBL document CHEMBL2218924, “A broad activity screen in support of a chemogenomic map for kinase signalling research and drug discovery” (Biochem J, 2013).

Structures are written as SMILES.

For the compound `COc1ccc(C(=O)Nc2sc3c(c2C(N)=O)CCCC3)cc1OC`, the residual activity in experiment [1] stood at 89%; in [2], 86%; in experiment [3] it was 86%; in experiment [4], 97%; in experiment [5], 86%; in experiment [6] it was 92%. In addition, the residual activity in [7] was found to be 83%; in experiment [8], 91%; in [9] it was 93%.
